Experimental data: paper PMC7862700, “An all-to-all approach to the identification of sequence-specific readers for epigenetic DNA modifications on cytosine”

target: SPIB (Homo sapiens, UniProt Q01892 1-262); test: DAPPL (digital affinity profiling via proximity ligation, sequencing); 10 mM Tris-HCl pH 7.5, 50 mM NaCl, 1 mM DTT, 4% glycerol, room temperature, 30 min; GST-TFs on glutathione beads, 16-mer random dsDNA library, 0.1% formaldehyde crosslink after washing; high values mean tight binding; details: protein: recombinant; tags: N-terminal GST; dsDNA, one strand shown
Outline: (§1)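 Human transcription factors carrying a GST fusion were produced in yeast, bound to glutathione beads, tagged with DNA barcodes and pooled together with a tag-only sample. Each pool was held with 200 nmole of a random double-stranded 16-mer DNA library in Tris/NaCl/DTT/glycerol buffer for 30 min at room temperature, then washed, crosslinked in 0.1% formaldehyde, proximity-ligated with BsaI/T4 ligase (1 h, 37 °C), PCR-amplified and sequenced on an Illumina NextSeq500. Binding signal is the read frequency of each hexamer for a given factor divided by its frequency in the tag-only sample.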

SPIB, sequence (Q01892 whole entry, the tested form may be a part): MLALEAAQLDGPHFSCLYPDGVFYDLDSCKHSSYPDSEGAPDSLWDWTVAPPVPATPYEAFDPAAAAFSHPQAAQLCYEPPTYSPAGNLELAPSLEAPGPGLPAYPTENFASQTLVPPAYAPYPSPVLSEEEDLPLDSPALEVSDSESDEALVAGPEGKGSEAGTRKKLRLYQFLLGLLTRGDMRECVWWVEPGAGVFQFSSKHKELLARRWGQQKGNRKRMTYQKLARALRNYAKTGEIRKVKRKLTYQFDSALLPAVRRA

Row | Sequence | binding signal
1 | TACCGC | 1.09 fold enrichment (6-mer frequency, TF over GST control)
2 | TGCATA | 1.11 fold enrichment (6-mer frequency, TF over GST control)
3 | AAGTCA | 1.11 fold enrichment (6-mer frequency, TF over GST control)
4 | CGCTCA | 1.16 fold enrichment (6-mer frequency, TF over GST control)
5 | TCACCC | 1.2 fold enrichment (6-mer frequency, TF over GST control)
6 | CTCAGT | 1.14 fold enrichment (6-mer frequency, TF over GST control)
7 | CCTCGG | 1.15 fold enrichment (6-mer frequency, TF over GST control)
8 | TGATGT | 1.41 fold enrichment (6-mer frequency, TF over GST control)
9 | TCCGTT | 1.53 fold enrichment (6-mer frequency, TF over GST control)
10 | CGGTTT | 1.23 fold enrichment (6-mer frequency, TF over GST control)
11 | CTACGT | 1.27 fold enrichment (6-mer frequency, TF over GST control)
12 | TCACAT | 1.19 fold enrichment (6-mer frequency, TF over GST control)
13 | TCAATG | 1.11 fold enrichment (6-mer frequency, TF over GST control)
14 | ACCACT | 1.19 fold enrichment (6-mer frequency, TF over GST control)
15 | TTGTTG | 1.05 fold enrichment (6-mer frequency, TF over GST control)
16 | ACCTTG | 1.18 fold enrichment (6-mer frequency, TF over GST control)
17 | AACGGC | 1.24 fold enrichment (6-mer frequency, TF over GST control)
18 | TCATGC | 1.2 fold enrichment (6-mer frequency, TF over GST control)
19 | AAACGG | 1.23 fold enrichment (6-mer frequency, TF over GST control)

Row | Sequence | binding signal
20 | CCTGTA | 1.19 fold enrichment (6-mer frequency, TF over GST control)
21 | TACAGG | 1.2 fold enrichment (6-mer frequency, TF over GST control)
22 | ACCGCC | 1.13 fold enrichment (6-mer frequency, TF over GST control)
23 | ATCACA | 1.02 fold enrichment (6-mer frequency, TF over GST control)
24 | CCTACC | 1.38 fold enrichment (6-mer frequency, TF over GST control)
25 | TGCTGA | 1.01 fold enrichment (6-mer frequency, TF over GST control)
26 | TGCAAT | 1.16 fold enrichment (6-mer frequency, TF over GST control)
27 | TGTATA | 1.19 fold enrichment (6-mer frequency, TF over GST control)
28 | AAAGGG | 1.19 fold enrichment (6-mer frequency, TF over GST control)
29 | GCCTCC | 1.29 fold enrichment (6-mer frequency, TF over GST control)
30 | GATATC | 1.58 fold enrichment (6-mer frequency, TF over GST control)
31 | TACCCA | 1.1 fold enrichment (6-mer frequency, TF over GST control)
32 | CTGACC | 1.26 fold enrichment (6-mer frequency, TF over GST control)
33 | CCATCA | 1.17 fold enrichment (6-mer frequency, TF over GST control)
34 | TACGTC | 1.31 fold enrichment (6-mer frequency, TF over GST control)
35 | ATACGT | 1.13 fold enrichment (6-mer frequency, TF over GST control)
36 | GGATAT | 1.58 fold enrichment (6-mer frequency, TF over GST control)
37 | GGTCTA | 1.05 fold enrichment (6-mer frequency, TF over GST control)

target: T1, ELK3 (Homo sapiens, UniProt P41970 1-407); test: as above; details: protein: recombinant; tags: N-terminal GST; dsDNA, one strand shown
T1 sequence: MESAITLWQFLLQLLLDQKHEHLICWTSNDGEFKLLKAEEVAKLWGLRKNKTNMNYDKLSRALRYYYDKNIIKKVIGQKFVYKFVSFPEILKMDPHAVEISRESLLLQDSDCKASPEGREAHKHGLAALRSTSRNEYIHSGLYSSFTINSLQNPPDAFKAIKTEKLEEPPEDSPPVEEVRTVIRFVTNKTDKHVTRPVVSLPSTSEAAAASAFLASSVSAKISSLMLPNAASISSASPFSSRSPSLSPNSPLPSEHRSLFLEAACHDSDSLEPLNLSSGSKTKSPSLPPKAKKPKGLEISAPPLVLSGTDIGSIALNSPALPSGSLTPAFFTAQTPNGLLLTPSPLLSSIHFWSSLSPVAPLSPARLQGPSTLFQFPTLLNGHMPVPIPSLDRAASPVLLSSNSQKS
Outline: as §1

Row | Sequence | binding signal
38 | TACCGC | 1.13 fold enrichment (6-mer frequency, TF over GST control)
39 | TGCATA | 1.15 fold enrichment (6-mer frequency, TF over GST control)
40 | AAGTCA | 1.28 fold enrichment (6-mer frequency, TF over GST control)
41 | CGCTCA | 1.13 fold enrichment (6-mer frequency, TF over GST control)
42 | TCACCC | 1.15 fold enrichment (6-mer frequency, TF over GST control)
43 | CTCAGT | 1.24 fold enrichment (6-mer frequency, TF over GST control)
44 | CCTCGG | 1.05 fold enrichment (6-mer frequency, TF over GST control)
45 | TGATGT | 1.12 fold enrichment (6-mer frequency, TF over GST control)
46 | TCCGTT | 1.54 fold enrichment (6-mer frequency, TF over GST control)
47 | CGGTTT | 1.25 fold enrichment (6-mer frequency, TF over GST control)
48 | CTACGT | 1.31 fold enrichment (6-mer frequency, TF over GST control)
49 | TCACAT | 1.24 fold enrichment (6-mer frequency, TF over GST control)
50 | TCAATG | 1.07 fold enrichment (6-mer frequency, TF over GST control)
51 | ACCACT | 1.21 fold enrichment (6-mer frequency, TF over GST control)
52 | TTGTTG | 1.12 fold enrichment (6-mer frequency, TF over GST control)
53 | GGCATT | 1.14 fold enrichment (6-mer frequency, TF over GST control)
54 | ACCTTG | 1.38 fold enrichment (6-mer frequency, TF over GST control)
55 | AACGGC | 1.06 fold enrichment (6-mer frequency, TF over GST control)
56 | TCATGC | 1.1 fold enrichment (6-mer frequency, TF over GST control)
57 | AAACGG | 1.22 fold enrichment (6-mer frequency, TF over GST control)

Row | Sequence | binding signal
58 | CCTGTA | 1.28 fold enrichment (6-mer frequency, TF over GST control)
59 | TACAGG | 1.03 fold enrichment (6-mer frequency, TF over GST control)
60 | ACCGCC | 1.3 fold enrichment (6-mer frequency, TF over GST control)
61 | ATCACA | 1.13 fold enrichment (6-mer frequency, TF over GST control)
62 | CCTACC | 1.27 fold enrichment (6-mer frequency, TF over GST control)
63 | TGCTGA | 1.19 fold enrichment (6-mer frequency, TF over GST control)
64 | TGCAAT | 1.19 fold enrichment (6-mer frequency, TF over GST control)
65 | TGTATA | 1.15 fold enrichment (6-mer frequency, TF over GST control)
66 | GGCTTA | 1.01 fold enrichment (6-mer frequency, TF over GST control)
67 | AAAGGG | 1.1 fold enrichment (6-mer frequency, TF over GST control)
68 | GCCTCC | 1.33 fold enrichment (6-mer frequency, TF over GST control)
69 | GATATC | 1.51 fold enrichment (6-mer frequency, TF over GST control)
70 | TACCCA | 1.09 fold enrichment (6-mer frequency, TF over GST control)
71 | CTGACC | 1.33 fold enrichment (6-mer frequency, TF over GST control)
72 | CCATCA | 1.2 fold enrichment (6-mer frequency, TF over GST control)
73 | TACGTC | 1.21 fold enrichment (6-mer frequency, TF over GST control)
74 | ATACGT | 1.12 fold enrichment (6-mer frequency, TF over GST control)
75 | GGATAT | 1.55 fold enrichment (6-mer frequency, TF over GST control)
76 | GGTCTA | 1.24 fold enrichment (6-mer frequency, TF over GST control)

target: T2, FEV (Homo sapiens, UniProt Q99581 1-238); test: as above; details: protein: recombinant; tags: N-terminal GST; dsDNA, one strand shown
T2 sequence: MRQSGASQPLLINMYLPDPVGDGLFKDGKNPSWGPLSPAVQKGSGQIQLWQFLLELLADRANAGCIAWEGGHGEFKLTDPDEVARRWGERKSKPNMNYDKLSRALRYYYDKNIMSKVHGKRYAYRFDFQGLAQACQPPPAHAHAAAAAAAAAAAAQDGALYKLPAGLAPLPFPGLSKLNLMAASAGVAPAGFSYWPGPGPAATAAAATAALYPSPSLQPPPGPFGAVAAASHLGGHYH
Outline: as §1

Row | Sequence | binding signal
77 | TACCGC | 1.13 fold enrichment (6-mer frequency, TF over GST control)
78 | TGCATA | 1.13 fold enrichment (6-mer frequency, TF over GST control)
79 | AAGTCA | 1.17 fold enrichment (6-mer frequency, TF over GST control)
80 | CGCTCA | 1.13 fold enrichment (6-mer frequency, TF over GST control)
81 | TCACCC | 1.15 fold enrichment (6-mer frequency, TF over GST control)
82 | CTCAGT | 1.12 fold enrichment (6-mer frequency, TF over GST control)
83 | CCTCGG | 1.07 fold enrichment (6-mer frequency, TF over GST control)
84 | TGATGT | 1.26 fold enrichment (6-mer frequency, TF over GST control)
85 | TCCGTT | 1.71 fold enrichment (6-mer frequency, TF over GST control)
86 | CGGTTT | 1.44 fold enrichment (6-mer frequency, TF over GST control)
87 | CTACGT | 1.28 fold enrichment (6-mer frequency, TF over GST control)
88 | TCACAT | 1.28 fold enrichment (6-mer frequency, TF over GST control)
89 | TCAATG | 1.03 fold enrichment (6-mer frequency, TF over GST control)
90 | ACCACT | 1.35 fold enrichment (6-mer frequency, TF over GST control)
91 | TTGTTG | 1.01 fold enrichment (6-mer frequency, TF over GST control)
92 | GGCATT | 1.04 fold enrichment (6-mer frequency, TF over GST control)
93 | ACCTTG | 1.12 fold enrichment (6-mer frequency, TF over GST control)
94 | AACGGC | 1.17 fold enrichment (6-mer frequency, TF over GST control)
95 | TCATGC | 1.14 fold enrichment (6-mer frequency, TF over GST control)

Row | Sequence | binding signal
96 | AAACGG | 1.42 fold enrichment (6-mer frequency, TF over GST control)
97 | CCTGTA | 1.2 fold enrichment (6-mer frequency, TF over GST control)
98 | TACAGG | 1.23 fold enrichment (6-mer frequency, TF over GST control)
99 | ACCGCC | 1.32 fold enrichment (6-mer frequency, TF over GST control)
100 | ATCACA | 1.11 fold enrichment (6-mer frequency, TF over GST control)
101 | CCTACC | 1.29 fold enrichment (6-mer frequency, TF over GST control)
102 | TGCAAT | 1.2 fold enrichment (6-mer frequency, TF over GST control)
103 | TGTATA | 1.02 fold enrichment (6-mer frequency, TF over GST control)
104 | GGCTTA | 1.08 fold enrichment (6-mer frequency, TF over GST control)
105 | AAAGGG | 1.11 fold enrichment (6-mer frequency, TF over GST control)
106 | GCCTCC | 1.32 fold enrichment (6-mer frequency, TF over GST control)
107 | GATATC | 4.01 fold enrichment (6-mer frequency, TF over GST control)
108 | TACCCA | 1.03 fold enrichment (6-mer frequency, TF over GST control)
109 | CTGACC | 1.43 fold enrichment (6-mer frequency, TF over GST control)
110 | CCATCA | 1.13 fold enrichment (6-mer frequency, TF over GST control)
111 | TACGTC | 1.24 fold enrichment (6-mer frequency, TF over GST control)
112 | ATACGT | 1.11 fold enrichment (6-mer frequency, TF over GST control)
113 | GGATAT | 3.83 fold enrichment (6-mer frequency, TF over GST control)
114 | GGTCTA | 1.06 fold enrichment (6-mer frequency, TF over GST control)
